Source: PubChem
FMDV inh – foot and mouth disease virus antiviral activity. hit rate 1.2% among 410,000. Potency, µM (doses to about 57.9 µM), inactives show at the top dose activity change, negative = inhibition, actives largely listed as inhibitors. FMDV antiviral cell-based qHTS; calls by dose curve; tested in HEK293T cells; further: read-out not given here; potency means the concentration at half of the fitted maximal effect; nearly all actives have a fitted effect of over 45% in size
LASV entry inh – blocks Lassa virus binding to or entry into cells. Lassa virus pseudotype entry inhibition, cell reporter. Potency, µM (titrated, usually from 37.9 µM), inactives show at the highest dose activity change, negative = inhibition, most hits filed as inhibitors. hit rate 1.2% among 300,000. AID 540256; calls by dose curve; tested in HEK293 cells; further: potency means the concentration at half of the fitted maximal effect; nearly all actives have a fitted effect of over 50% in size
MARV entry inh – blocks Marburg virus binding to or entry into cells. Marburg virus pseudotyped entry inhibition, cell reporter. Potency, µM (highest dose often 37.8 µM), without a hit: at the top dose activity change, negative = inhibition, actives largely listed as inhibitors. hit rate 1.8% among 300,000; calls by dose curve; tested in HEK293 cells; further: potency means the concentration at half of the fitted maximal effect
HCMV inh – human cytomegalovirus inhibition; HFF cells, HCMV-luciferase reporter, 72 h; active compounds read low; activity change, negative = inhibition, % at 57.5 µM; hit rate 4.5% among 410,000; AID 1259415; in the data active means activity change below about -60%; inconclusive means no clear call, values can overlap the other calls; inactive means above about -39%
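Luciferase read-out from HCMV-luciferase-infected HFFs (MOI 1 PFU/cell) 72 h post infection at 37C; compounds added after 16 h cell attachment; activity normalized between buffer-only basal and Salinomycin (10uM) inhibitor controls.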
Active calls of the source: *; u = inconclusive; x = not tested or not shown; + = active, no number; ! = a repeat was not active; [ ] = remark or other dose. Hits are enriched below; roughly 6.2% of the tested compounds scored in any of these assays. On the % scale 0 is the no-effect control and ±100 the full control effect.

SMILES	FMDV inh	LASV entry inh	MARV entry inh	HCMV inh
CCCCC(=O)OC1=C(C(=O)c2ccccc2)N(CC)S(=O)(=O)c2ccccc21	-25%	-11%[46.1 µM]	u	u
CC(=O)c1c(C(C)=O)c(C)n(-c2nc(-c3ccc(Br)cc3)c(C)s2)c1C	u	16µM*	u	u
Cc1oc2c(cc(NS(=O)(=O)c3ccc(Cl)cc3)c3ccccc32)c1C(=O)OCc1ccccc1	7%	15%[46.1 µM]	0%[46.1 µM]	28
O=C(Nc1ccc(Cn2cccn2)cc1)c1ccc(COc2ccccc2Br)cc1	14µM*	u	-14%[46.1 µM]	-83*
CCN(CC)CCOc1nnc(-c2ccc(C)cc2)c2ccccc12	u	-17%	u	-6
CSc1ccccc1OCc1cc(C(=O)NCCn2nc(C)cc2C)no1	-22%	u	-22%	-16
COc1ccc(CNC(=O)c2cc(S(=O)(=O)N3CCCCC3)ccc2Cl)cc1OC	14µM*	-26%	u	-64*
[O-][n+]1cccc2c(Br)cc(Br)c(O)c21	-19%	12%[46.1 µM]	11%[46.1 µM]	-84*
O=C(NCc1ccco1)c1cc2nc(C3CC3)cc(C(F)(F)F)n2n1	8%	3.5µM*	1%[46.1 µM]	10
COc1ccc(Cl)cc1C(Nc1cccnc1)c1ccc2cccnc2c1O (centres undefined)	-20%	u	11µM*	-7
COc1ccc(OCC(=O)Nc2nc3cc4c(cc3s2)OCCO4)cc1	-14%	24%[46.1 µM]	4%[46.1 µM]	23
COc1ccc(CN(C)C(=O)c2ccc(NS(=O)(=O)c3ccc4[nH]c(=O)[nH]c4c3)cc2)c(OC)c1	-4%	13%[46.1 µM]	12%[46.1 µM]	24
N#CCCn1nc(-c2ccccc2)cc1-n1c(C(F)(F)F)nc2ccccc21	-22%	u	u	-16
CC(N)C(=O)OC(C)(C)Cc1ccc(Cl)cc1 (centres undefined)	-14%	u	10µM*!	-19
CCCCCC(=O)N/N=C(\C)c1ccc(NC(=O)c2ccco2)cc1	17%	3.5µM*	-7%	9
COc1ccc(OC)c(NC(=O)c2ccc(OC3CSC3)cc2)c1	33%	1%	15%	23
O=[N+]([O-])c1ccc(Oc2cccc3cccnc23)c([N+](=O)[O-])c1	u	u	u	-69*
O=C(Nc1ccccn1)NC1CCS(=O)(=O)C1 (centres undefined)	-19%	u	-16%	-103*
O=C(/C=C/c1ccc(F)cc1)NNC(=O)CCN1CCN(Cc2ccccc2)CC1	-21%	u	u	-96*
O=C(C(=O)N1CCC(Cc2ccccc2)CC1)c1ccccc1Br	-10%	x	x	-63*
CN(C)c1ccc(C(C(=O)NC2CCCCC2)N(Cc2ccco2)C(=O)c2snc(C(N)=O)c2N)cc1 (centres undefined)	-4%	13µM*	3.5µM*	-74*
CCOC(=O)c1ccc(NC(=O)Cn2c3ncccc3c(=O)n2-c2ccc(C)c(C)c2)cc1	0%	-20%[46.1 µM]	x	-20
Cc1cc(C)c(NC(=O)CSc2nccn2C)c(C)c1	14%	u	11%	61
COc1ccc2c(Sc3ccccc3)c(C(=O)NCc3cccc(OC)c3OC)[nH]c2c1	-13%	u	u	23
O=C(NC(=S)Nc1ccc(CN2CCOCC2)cc1)c1ccc2c(c1)OCCO2	u	-24%	10µM*	12
SMILES	FMDV inh	LASV entry inh	MARV entry inh	HCMV inh
O=C(CNC(=O)c1cccc(Br)c1)N/N=C/c1cn[nH]c1-c1ccccc1	-21%	u	u	-30
COCCn1c(-c2ccccc2)nc2oc3ccccc3c(=O)c2c1=O	11%	-11%	-28%	-2
O=C1NC(=S)N/C1=C/c1cccnc1	-15%	x	x	-63*
C[C@H]1CN([C@@H](C)CO)C(=O)Cc2cc(NC(=O)CCC(F)(F)F)ccc2O[C@H]1CN(C)S(=O)(=O)c1ccc(F)cc1	-14%	x	x	-100*
COc1ccc(CNC(=O)c2cc3cc(OC)ccc3oc2=O)cc1	-15%	u	u	-104*!
Cc1csc(NC(=O)C2C3C=CC(C3)C2C(=O)O)n1 (centres undefined)	-9%	-5%	-13%	26
COc1ccc(Cl)cc1NC(=O)c1cn(C2CCCCC2)c(=O)c2c1c1ccccc1n2C	-16%	u	10%[46.1 µM]	-18
COc1ccccc1CNc1ncnc2sccc12	-28%	u	6.3µM*	-76*
Cc1ccccc1N=CC1=C(O)c2ccccc2C1=O	8.9µM*	10µM*	8.9µM*	23
CCCCc1c(-c2ccccc2OC)ncn1CCc1cccc(F)c1	u	x	x	-10
CCOC(=O)c1cc(C(=O)c2cc(F)ccc2O)coc1=N	1%	17%	5%	-2
Cc1cc(C)n(CCNC(=O)c2cc(COc3ccc4ncccc4c3)on2)n1	13µM*	x	x	0
Cc1nnc(N2CCCC(C(=O)NCc3ccccc3F)C2)c2nn(-c3ccccc3)c(C)c12 (centres undefined)	0%	x	x	-20
NS(=O)(=O)c1ccc(NC(=O)NC2CC(=O)N(c3ccc4c(c3)OCCO4)C2)cc1 (centres undefined)	15%	20%	0%	-4
O=C(Nc1cccc(S(=O)(=O)C(F)F)c1)c1ccc(S(=O)(=O)N2CCCCC2)cc1	28µM*	u	u	u
CNC(=S)NCc1ccc2[nH]c3c(c2c1)CCCC3	2%	x	x	-67*
Cc1ccc(C)c(CS(=O)(=O)c2cn(CC(=O)N3CCCCC3)c3ccccc23)c1	0%	1%	2%	1
COCCNc1sc(S(=O)(=O)c2ccc(C)cc2)nc1S(=O)(=O)c1ccc(C)cc1	0%	u	-26%[46.1 µM]	0
Nc1nonc1-n1nnc(C(=O)N/N=C/c2ccc3c(c2)OCO3)c1-c1ccccc1	5%	x	19%[46.1 µM]	-70*
CCc1nnc(NS(=O)(=O)c2ccc(NC(=O)/C=C/c3ccc(F)cc3)cc2)s1	-25%	x	x	-38
CC(=O)C1=C(C)N(Cc2ccccc2)C(=O)N[C@@H]1c1cccc(C(F)(F)F)c1	u	-2%	u	-3
CC(C)N1C(=O)/C(=C\c2nc3ccccc3c(=O)[nH]2)c2ccccc21	40µM*	u	u	77
CCCCC1OC23CCCCC2C(C#N)(C(=N)O3)C1(C#N)C#N (centres undefined)	25µM*	-16%	7%	43
O=C(NCc1ccco1)C1CCN(C(=O)c2cc3sccc3n2Cc2ccc(F)cc2)CC1	x	10µM*	4%	-7
FC(F)(F)c1ccccc1CN1CCN(Cc2ccccc2)CC1	x	-20%	u	16
SMILES	FMDV inh	LASV entry inh	MARV entry inh	HCMV inh
COc1cc(C)nc(-n2nc(C)cc2OC)n1	-21%	6%	3%	-29
CCC(C)NC(=O)C1CCN(S(=O)(=O)c2ccc3c(c2)CCCN3C(C)=O)CC1 (centres undefined)	-9%	-11%[46.1 µM]	x	4
CCCn1nc(Oc2nc(SC)nc(N(C)C)n2)ccc1=O	4%	5%	-19%	2
Cc1nn(-c2nc3ccccc3[nH]2)c(=O)c2ccccc12	0.79µM*	u	u	-91*
COc1ccc(C(=O)Nc2ccc(-c3cc4ccccc4oc3=O)c(C)c2)cc1OC	-7%	-19%[46.1 µM]	x	-39
CSc1ccc(CN2CCC(n3nccc3NC(=O)CCCc3ccccc3)CC2)cc1	-15%	u	u	-68*
N=c1n(CCN2CCCCC2)c2ccccc2n1CC(O)COc1ccc(Cl)cc1Cl (centres undefined)	-16%	u	5.6µM*	-99*
COc1ccccc1NC(=O)Nc1ccccc1Br	12%	-1%	0%	-31
COc1ccc(NC(=O)CSc2nc3ccccc3nc2Cc2ccc(C)cc2)cc1Cl	0%	13%[46.1 µM]	x	1
CCO[C@@H]1OC(C(=O)NCc2nc3ccccc3[nH]2)=C[C@H](C)[C@H]1CCCO	-4%	x	x	-40
CC(Sc1nnc(C2CC2)n1C1CC1)C(=O)c1ccc(Br)cc1 (centres undefined)	-8%	-1%	-12%	-62*
